This is an account of results in PubChem BioAssay (NCATS).

Where “and” joins values, the source holds several entries; their conditions need not be identical. Identical values can stand only once. Records with an inconclusive call do not appear. Calls of active or inactive are those of the source. Unless noted, the call rests on the fitted dose curve; in most records, active means well fitted curve in the direction sought with a large enough effect; inconclusive means small, poorly fitted or top-dose-only effect, or another doubt; inactive means no such curve, though single readings can be large; an effect the other way counts as inactive or inconclusive.

Assay [1] concerns the target Alpha-galactosidase A (Homo sapiens) (UniProt P06280). Nature of the assay: Counterscreen for Glucocerebrosidase Inhibitors: qHTS Assay for Human alpha-Galactosidase at pH 4.5 (AID 992). Further: 0% is about no effect. The essentials:
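Citrate buffer pH 4.5, Tween-20 0.005%. Enzyme 2 nM, substrate 80 uM, 20 min RT. Stop pH 10. Fluorescence Ex 365/Em 440. AC50 by Hill fit.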
In general terms: The purpose of a counterscreen is to sort out artefacts and off-target activity.

Assay [2] concerns the target alpha-glucosidase (Oryza sativa, rice) (UniProt Q653V4). Nature of the assay: Counterscreen for Glucocerebrosidase Inhibitors: qHTS Assay for Rice alpha-Glucosidase at pH 5.0 (AID 997).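 Further: 0% = full activity with enzyme and -100% = basal without enzyme.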 The essentials: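 Endpoint fluorogenic assay at pH 5.0: compounds (0.7 nM to 77 uM) titrated against 4 nM rice enzyme and 400 uM 4-MU-alpha-glucoside for 20 min at room temperature; NaOH/glycine stop, read ex 365/em 440 nm, Hill-fitted AC50.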

Assay [3] can be described thus: Validation of Assay for Modulators of Lamin A Splicing (AID 1459; active means well fitted curve in the direction sought with a large enough effect in the signal ratio; the % refers to the signal ratio;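 further: cells exposed to compound for two days before reading; 0% is about no effect; ratio rise marks activators and ratio drop marks inhibitors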). The essentials:
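Splicing correction read as GFP (500-530 nm) over DsRed2 (575-640 nm) object intensity after 48 h compound exposure of reporter HeLa S3 clones (600 cells/well, 2% FBS medium); ancitabine and cycloheximide titrations, 0.5% DMSO as vehicle.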

For assay [4], the target named is DNA repair nuclease/redox regulator APEX1 (Homo sapiens) (UniProt P27695). The experiment in a line: qHTS Validation Assay for Inhibitors of the Human Apurinic/apyrimidinic Endonuclease 1 (APE1) (AID 1705;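 further: TAMRA fluorescence gain over two minutes as APE1 cuts a quenched THF abasic duplex; on the % scale 0 is the no-effect control and ±100 the full control effect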). The essentials:
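Activity read as rising fluorescence (598 nm emission, 525 nm excitation) from incision of a TAMRA/BHQ-2 duplex carrying a THF abasic site (50 nM). Compound and enzyme sat 15 min at RT before substrate start; signal change between first and third 60-s reads.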
For orientation: In qHTS, concentration-response curves come from the screen itself.

Assay [5] can be described thus: Counterscreen for APE1 Inhibitors: Fluorescent Dye Displacement Validation Assay (AID 1707).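 Further: plate controls were ThO with dsDNA and no compound for no effect and ThO without dsDNA for full effect.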 The essentials:
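Signal: ThO fluorescence (ex 480 nm/em 540 nm) on binding 50 nM dsDNA; displacement by test compound reduces it. Conditions: 250 nM dye, 50 mM Tris-HCl pH7.5, 2 mM MgCl2, 50mM NaCl, 0.01% Tween-20.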

The target of assay [6] is Endonuclease 4 (Escherichia coli (strain K12)) (UniProt P0A6C1). Nature of the assay: Counterscreen for APE1 Inhibitors: qHTS Validation Assay for Inhibitors of Endonuclease IV (AID 1708). Further: on the % scale 0 is the no-effect control and ±100 the full control effect. The essentials: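 Measured as reaction progress, the fluorescence gain between first and third kinetic reads after adding 50 nM TAMRA/BHQ-2 THF duplex to 2 nM enzyme preincubated 15 min with compound; 2 mM MgCl2, pH 7.5.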

Assay [7] in a line: qHTS Assay for Lipid Storage Modulators (AID 1519; calls by dose curve; on activity change, negative = inhibition: on the % scale 0 is the no-effect control and ±100 the full control effect). The settings on record: Drosophila S3 cells, BODIPY lipid droplet/cell ratio, laser cytometry, cells loaded with oleic acid. The method, boiled down:
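Cells seeded at 5,000 per well were treated with compounds over a concentration series and loaded with oleic acid (400 uM, as added). Lipid droplet fluorescence (488 nm excitation, 500-530 nm channel) was read by laser-scanning cytometry and normalized to 20 uM Triacsin C.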

The nature of assay [8]: Cell Viability - LYMP2-007 (AID 979).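 Further: cells exposed to compound for 24 h before reading; 0% = DMSO only and the negative end = 92 µM tetraoctylammonium bromide; nearly all actives have a fitted effect of over 60% in size.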 The method, boiled down:
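Measured via luciferase-based ATP quantitation: lymphoblastoid cells, 24 hr compound exposure at 37 C, AC50 from Hill fits.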

Assay [9] can be described thus: Cell Viability - LYMP2-008 (AID 980). Further: on the % scale 0 is the no-effect control and ±100 the full control effect; nearly all actives have a fitted effect of over 60% in size. The method, boiled down:
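Measured: ATP-dependent luminescence, proportional to viable cell number, in human lymphoblastoid cells treated 24 hr with compound in complete culture medium. Values are AC50s from Hill-equation modelling of qHTS titrations.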

Assay [10] can be described thus: Cell Viability - LYMP2-010 (AID 981). Further: on the % scale 0 is the no-effect control and ±100 the full control effect; nearly all actives have a fitted effect of over 55% in size. The method, boiled down:
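This 24 hr viability screen uses LYMP2-010 lymphoblastoid cells, quantifies ATP via luciferase luminescence, and derives AC50 from Hill fits of qHTS concentration-response data.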

The nature of assay [11]: Cell Viability - LYMP2-012 (AID 982).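 Further: cellular ATP by luciferase luminescence where a drop means cytotoxicity; cells exposed to compound for one day before reading; 0% = DMSO only and full loss = 92 µM tetraoctylammonium bromide; nearly all actives have a fitted effect of over 55% in size.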
Assay [12] in a line: Cell Viability - LYMP2-014 (AID 983).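 Further: plate controls were DMSO only for no effect and 92 µM tetraoctylammonium bromide for full effect; nearly all actives have a fitted effect of over 50% in size.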 The essentials: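 Quantitative HTS in lymphoblastoid cells: 24 hr compound exposure, then CellTiter-Glo ATP luminescence. Positive control was tetraoctylammonium bromide, 6.4pM to 92 uM.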
Assay [13] is described as follows: Cell Viability - LYMP2-016 (AID 984). Further: on the % scale 0 is the no-effect control and ±100 the full control effect; nearly all actives have a fitted effect of over 55% in size. The method, boiled down: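 Cytotoxicity was scored by luminescent ATP content (CellTiter-Glo) after 24 h compound exposure at 37 C of a human lymphoblastoid line at 2500 cells/well. Concentration-response data were fitted to the Hill equation for AC50.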
Assay [14] can be described thus: Cell Viability - LYMP2-018 (AID 985).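 Further: plate controls were DMSO only for no effect and tetraoctylammonium bromide at 92 µM for full effect; nearly all actives have a fitted effect of over 50% in size.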 The method, boiled down: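 In this qHTS viability assay, cells are treated for 24 hr and cellular ATP is quantified by luciferase-based luminescence, with tetraoctylammonium bromide as positive control.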
Assay [15] is described as follows: Cell Viability - LYMP2-020 (AID 986).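 Further: plate controls were DMSO only for no effect and tetraoctylammonium bromide at 92 µM for full effect; nearly all actives have a fitted effect of over 55% in size.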 The essentials: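 Cells at 2500 per well receive a 24 hr compound exposure at 37 C. Viability is measured as ATP-dependent luciferase luminescence, with AC50 modeled from qHTS concentration-response curves.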
A short description of assay [16]: Cell Viability - LYMP2-022 (AID 987). The essentials: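 In this qHTS cytotoxicity screen, compound titrations were incubated 24 hr at 37 C with human lymphoblastoid cells in complete medium. Luciferase-based ATP luminescence provided the viability signal.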
Assay [17] is described as follows: Cell Viability - LYMP2-024 (AID 988).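 Further: plate controls were DMSO only for no effect and 92 µM tetraoctylammonium bromide for full effect; nearly all actives have a fitted effect of over 60% in size.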 The essentials:
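Cells at 2500 per well received compound for 24 hr after a 5 hr settling period. Viability was scored by CellTiter-Glo luminescence, with AC50 from Hill fits.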

Assay [18] is described as follows: Cell Viability - LYMP1-002 - Assay at 24 hr (AID 993). Further: on the % scale 0 is the no-effect control and ±100 the full control effect. The essentials: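 Viability was judged from intracellular ATP using a luciferase read-out, following a 24-hour compound incubation at 37 C of lymphoblastoid cells seeded at 2500 per well. Concentration-response data were fitted to the Hill equation for AC50.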
The nature of assay [19]: Cell Viability - LYMP1-002 - Assay at 40 hr (AID 994).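 Further: 0% = DMSO only and full inhibition = 92 µM tetraoctylammonium bromide; nearly all actives have a fitted effect of over 60% in size.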 The essentials: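 Concentration-dependent ATP loss after 40 hr treatment at 37 C defined toxicity; AC50 values were obtained by fitting the standard Hill equation.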
Assay [20] in a line: qHTS for differential inhibitors of proliferation of Plasmodium falciparum line 7G8 (AID 1815).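 Further: parasite growth measured after three days of incubation.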 Further: potency means the concentration at half of the fitted maximal effect.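 On activity change, negative = inhibition: plate controls were vehicle wells for no effect and reference inhibitor wells for full effect.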
[21] abbreviates: measured here: cell count channel max response.
Where [22] appears, read: measured here: lipid channel max response.

Sequence of DNA repair nuclease/redox regulator APEX1 (Homo sapiens) (P27695 whole entry, looked up): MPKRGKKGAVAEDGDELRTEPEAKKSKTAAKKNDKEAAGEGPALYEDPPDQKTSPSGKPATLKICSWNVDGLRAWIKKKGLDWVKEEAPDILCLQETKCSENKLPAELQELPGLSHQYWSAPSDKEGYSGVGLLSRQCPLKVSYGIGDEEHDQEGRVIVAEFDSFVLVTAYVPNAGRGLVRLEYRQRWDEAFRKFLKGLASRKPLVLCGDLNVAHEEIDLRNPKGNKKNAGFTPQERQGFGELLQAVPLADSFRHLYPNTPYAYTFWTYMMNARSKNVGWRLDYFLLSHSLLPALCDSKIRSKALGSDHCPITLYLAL
Sequence of Alpha-galactosidase A (Homo sapiens) (P06280 whole entry, looked up): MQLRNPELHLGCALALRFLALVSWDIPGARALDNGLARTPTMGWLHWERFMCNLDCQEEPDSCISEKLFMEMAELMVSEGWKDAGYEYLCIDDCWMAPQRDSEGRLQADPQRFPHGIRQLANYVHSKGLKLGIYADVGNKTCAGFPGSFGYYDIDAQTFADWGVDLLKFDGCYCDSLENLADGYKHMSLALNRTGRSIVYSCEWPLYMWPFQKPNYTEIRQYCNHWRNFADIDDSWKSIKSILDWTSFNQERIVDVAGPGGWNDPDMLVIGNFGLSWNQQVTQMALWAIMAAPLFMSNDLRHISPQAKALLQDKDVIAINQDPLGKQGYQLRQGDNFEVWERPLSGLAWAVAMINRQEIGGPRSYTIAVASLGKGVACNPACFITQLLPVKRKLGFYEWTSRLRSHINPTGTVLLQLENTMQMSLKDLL

As to `CC(=O)N1CCN(c2ccc(OC[C@H]3CO[C@](Cn4ccnc4)(c4ccc(Cl)cc4Cl)O3)cc2)CC1`, the outcome in assay [1], in assay [2], in assay [3] and in assay [6] was inactive. In addition, the Potency entry in assay [4] and in [5] was “inactive” in each case.
Regarding `O=C(CCc1ccc(O)cc1)c1c(O)cc(O)cc1O`, the call in assay [1], in assay [2], in assay [3] and in assay [6] was inactive. Also, the activity change, negative = inhibition in assay [7] (at 57.5 µM (top of the series)) is 10.4% (inactive). In addition, the max response in [7] (setting [21]) turned out to be 5.8%; in [7] (setting [22]), 18.1%. Moreover, the Potency entry in assay [4] and in assay [5] was “inactive” each time.
As to `CCC1=C(C)CN(C(=O)NCCc2ccc(S(=O)(=O)NC(=O)NC3CCC(C)CC3)cc2)C1=O` (stereo unspecified), the activity change, negative = inhibition in assay [7] (at 25.7 µM (top of the series)) is -0.769% (inactive). The max response in assay [7] (setting [21]) is -5.01%; in assay [7] (setting [22]) it was -5.89%.
With `O=C1c2c(O)cc(O)cc2OC(c2ccc(O)c(O)c2)C1O` (stereo unspecified), the compound was classed as inactive in [3] and in assay [6]. For the same compound, the activity change, negative = inhibition in assay [7] (at 57.5 µM (top of the series)) is 0.956% (inactive). Further, the max response in [7] (setting [21]) was found to be 37.7%; in assay [7] (setting [22]) it was 36.5%. For the same compound, the Potency result in [4] and in assay [5] was “inactive” throughout.
As to `CN(C)CCc1c[nH]c2ccc(Cn3cncn3)cc12`, the activity change, negative = inhibition in assay [7] (at 57.5 µM (top of the series)) was 3.43% (inactive). The results for the max response in assay [7] (setting [21]) and in assay [7] (setting [22]) were 14.1% and 22%, respectively.
With `c1ccc2[nH]c(-c3cscn3)nc2c1`, the Potency result in [8], in assay [9], in [10], in assay [11], in assay [12] and in [13] was “inactive” throughout. Moreover, the Potency result in assay [14], in assay [15], in assay [16], in assay [17], in assay [18] and in assay [19] was “inactive” throughout. The activity change, negative = inhibition in assay [7] (at 25.7 µM (top of the series)) is 0.183% (inactive). Moreover, the results for the max response in [7] (setting [21]) and in assay [7] (setting [22]) were -11.6% and -10.4%, respectively.
As to `Oc1ccc(-c2nc(-c3ccc(F)cc3)c(-c3ccncc3)[nH]2)cc1`, the result in [1] and in assay [2] was inactive. In addition, the Potency entry in assay [4] and in [5] was “inactive” each time.
Consider `NC(=NCc1ccccc1)NC(=O)c1nc(Cl)c(N)nc1N`, for which the call in assay [1], in assay [2] and in assay [6] was inactive. The activity change, negative = inhibition is 0.817% (inactive) in [7] (at 25.7 µM (top of the series)) and 2.33% (inactive) in assay [7] (at 57.5 µM (top of the series)). Besides, the max response in assay [7] (setting [21]) was -4.7% and 21.8%; in assay [7] (setting [22]) it was -4.9% and 26.9%. Moreover, the Potency result in assay [4] and in assay [5] was “inactive” each time. The Potency in [20] is 2 µM (active).
As for `Cc1ccc(C)c(OCCCC(C)(C)C(=O)O)c1`, the Potency entry in [8], in [9], in assay [10], in assay [11], in assay [12] and in assay [13] was “inactive” in each case. In addition, the Potency result in assay [14], in [15], in assay [16], in assay [17], in assay [18] and in assay [19] was “inactive” in each case. In addition, in assay [7] (at 25.7 µM (top of the series)), the activity change, negative = inhibition was 0.467% (inactive). Moreover, the figures for the max response in assay [7] (setting [21]) and in [7] (setting [22]) were 10.3% and 8.2%, respectively.
As for `NCCCCNCCCN`, the outcome in [1], in assay [2] and in assay [6] was inactive. Moreover, in assay [7] (at 57.5 µM (top of the series)), the activity change, negative = inhibition was 0.755% (inactive). Further, the results for the max response in assay [7] (setting [21]) and in assay [7] (setting [22]) were 7.14% and 8.54%, respectively. Further, the Potency result in [4], in assay [5] and in [20] was “inactive” in each case.
